Results published in PubChem BioAssay (NCI).
This is part of a sample that, as a whole, favours compounds with a hit. Of some 83,000 tested, about 20% had one in any assay.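 Cell lines were cultured in 96-well plates, exposed to a single compound concentration, and assessed for percent growth 48 hours later.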 A number with no mark means an inactive call. Active and inactive are the calls of the source. The calls were made as follows: active = growth percent below 10; inactive = the rest.

Legend:
Test in all cases: NCI-60 one-dose screen, 48 h (100 = growth as untreated, 0 = no growth, -100 = all killed)
Conditions in all cases: 10 µM unless noted
[1] = system: NCI-H23 lung
[2] = system: NCI-H226 lung
[3] = system: NCI-H322M lung
[4] = system: HOP-62 NSCLC
[5] = system: NCI-H460 lung
[6] = system: HOP-92 NSCLC
[7] = system: A549/ATCC NSCLC
[8] = system: 786-0 renal
[9] = system: COLO 205 colon
[10] = system: DU-145 prostate
[11] = system: K-562 leukemia
[12] = system: MALME-3M melanoma
[13] = system: MDA-MB-231 breast
[14] = system: RXF 393 renal
[15] = system: SF-268 CNS
[16] = system: SF-295 CNS
[17] = system: SF-539 CNS
[18] = system: UACC-257 melanoma
[19] = system: M14 melanoma
[20] = system: NCI-H522 lung

| SMILES | growth [1] | growth [2] | growth [3] | growth [4] | growth [5] | growth [6] | growth [7] | growth [8] | growth [9] | growth [10] | growth [11] | growth [12] | growth [13] | growth [14] | growth [15] | growth [16] | growth [17] | growth [18] | growth [19] | growth [20] |
| --- | --- | --- | --- | --- | --- | --- | --- | --- | --- | --- | --- | --- | --- | --- | --- | --- | --- | --- | --- | --- |
| Oc1ccc(Nc2ccc3ccccc3c2)cc1 | 69% | 89.2% | 33.9% | 57.4% | 59.4% | 55.9% | 55.3% | 46.7% | 96.1% | 51.2% | 26.5% | 92.9% | 36% | 78.3% | 50.4% | 67.7% | 36.6% | 73.7% | 53.3% | – |
| CC12CCC(O)CC1=CCC1C2CCC2(C)C3=NN=CC3CC12 (configuration not stated) | 101% | 105% | 118% | 101% | 125% | – | 104% | 112% | 112% | 122% | 61.1% | 98% | 103% | 102% | 105% | – | 106% | 103% | 99.7% | 105% |
| CCN(CC)CC(O)CNc1ccc(NCC2CO2)c2c1C(=O)c1ccccc1C2=O (configuration not stated) | -43% (active) | 0.0591% (active) | -16.7% (active) | -34.9% (active) | -43.9% (active) | – | 7.32% (active) | -21.7% (active) | -40.8% (active) | -19.1% (active) | -25.6% (active) | -44.4% (active) | -2.98% (active) | 4.29% (active) | -7.61% (active) | 20.4% | -39.4% (active) | -2.17% (active) | -63.1% (active) | -74.1% (active) |
| Cc1ccc(NC2=CC(=O)C(=O)c3ccccc32)cc1 | -31.2% (active) | -67.9% (active) | -12.5% (active) | -86.2% (active) | 5.26% (active) | – | -36.5% (active) | 34.8% | – | -65.1% (active) | 16.4% | -76.5% (active) | 49% | 44.1% | 41% | -22.9% (active) | -20.4% (active) | -46.2% (active) | -63.5% (active) | 18.8% |
| O=C1C=CC(=O)N1C1CCCCCCCCCCC1 | 89.9% | 82.9% | 95.3% | 101% | 106% | – | 91.6% | 94.6% | 52.4% | 88.1% | -2.11% (active) | 72.9% | 99.8% | 64% | 100% | 90.8% | 98.5% | 66.6% | 80.8% | 7.03% (active) |
| C/C(=N/NC(N)=S)c1ccc(C)cc1 | 95.4% | 83.5% | 106% | 87.8% | 100% | – | 87.6% | 101% | 99.1% | 100% | 58% | 102% | 97.4% | 97.4% | 98.7% | 93.3% | 100% | 89.2% | 82.7% | 94.5% |
| O=C(CBr)c1ccc(OC(=O)c2ccccc2)cc1 | 101% | 113% | 134% | 99.9% | 104% | 88% | – | – | 109% | 114% | 89% | 125% | 107% | 119% | 102% | 112% | 102% | 87.9% | 87.4% | – |
| CCCCCCCCCCCC[n+]1ccc2ccccc2c1 | -33.4% (active) | 4.19% (active) | 17% | -33.2% (active) | -13.5% (active) | – | 6.68% (active) | -62.8% (active) | -80.2% (active) | 8.38% (active) | -18.4% (active) | – | -18% (active) | -6.08% (active) | -72.7% (active) | -40.3% (active) | -47.8% (active) | -39.2% (active) | -84.2% (active) | -39.2% (active) |
| CC1(O)CCCCCC1 | 98.4% | 99.1% | 93.1% | 87.7% | 107% | – | 103% | 95.7% | 107% | 106% | 85.3% | 117% | 106% | 108% | 101% | 98.7% | 102% | 101% | 96.2% | 112% |
| O=C1C=CC(=O)c2c(O)c(CO)c(CO)c(O)c21 | 89.2% | 110% | 119% | 109% | 102% | – | 99.5% | 93.7% | 12% | 54.9% | 91.7% | 9.33% (active) | 89.6% | 98% | 111% | 95% | 104% | 94.4% | 14% | 56.6% |
| S=C=Nc1ccc(N2CCOCC2)cc1 | 92.1% | 86% | 96.1% | 89.6% | 99.8% | – | 89.8% | 89.8% | 97.4% | 108% | 89.6% | 82.3% | 97.3% | 72.2% | 99.9% | 84.8% | 89.5% | 88.7% | 93% | 74.4% |
| O=C(Nc1ccc(Cl)c(Cl)c1)Nc1ccccc1O | 64.9% | 96.9% | 87.3% | 88.8% | 79.5% | – | 37.2% | 99.6% | 85.3% | 118% | 48.7% | 114% | 82.5% | 101% | 92.9% | 75.5% | 91.5% | 78.2% | 58.4% | 26.8% |
| COc1ccc(C(OCC2OC(n3ccc(NC(=O)c4ccccc4)nc3=O)C(O)C2O)(c2ccccc2)c2ccccc2)cc1 (configuration not stated) | 54.8% | 29.9% | 109% | 85.3% | 15.5% | – | 28.1% | 52.5% | 39.5% | 52.4% | 32.7% | – | 58.2% | 31% | 54.2% | 41.7% | 42.9% | 64.3% | 40.2% | 67.9% |
| Cc1ccc(Nc2ccc(O)c3c2C(=O)c2c(O)ccc(Nc4ccc(C)cc4)c2C3=O)cc1 | 101% | 95.6% | 128% | 101% | 105% | – | 99.1% | 102% | 108% | 124% | 115% | 102% | 110% | – | 114% | 104% | 96.3% | 95% | 102% | 94.8% |
| CCOc1ccc2c(c1)/C(=C\C=C\C1CC(C)C3CC(OCC)CCC3N1CC)CC(C)N2CC (configuration not stated) | 14.5% | 18.1% | 4.18% (active) | 11.6% | 8.11% (active) | – | 4.18% (active) | 10.3% | -46.7% (active) | 14.8% | 4.61% (active) | -30.1% (active) | 13.6% | – | 21.7% | – | 19.5% | -25.2% (active) | 14.9% | -19.3% (active) |
| Cc1cc(C)c(C#N)c(Sc2nc(C)c([N+](=O)[O-])c(C)c2C#N)n1 | 60.2% | 111% | 83.6% | 72.8% | 89.9% | -1.8% (active) | 77% | 103% | 37.8% | 41.7% | 14.5% | 36.1% | 91.4% | 55.2% | 81.6% | 84.1% | 49.5% | – | 54.2% | – |
| COc1cc(/C=C/c2ccnc3ccccc23)cc(OC)c1OC | 26.5% | 38.3% | 65.7% | 28.1% | 22.4% | – | – | 39.6% | 22.5% | 64.4% | 8.29% (active) | 40.3% | 47.1% | 22.1% | 48.2% | 32.4% | 46.1% | 58.7% | 13.3% | 26.8% |
